For experiment [1], the target named is T1, Hexokinase-4 (Homo sapiens) + Glucokinase regulatory protein (Homo sapiens) (UniProt P35557+Q14397). The experiment in a line: qHTS assay for inhibitors of recombinant human GCK-GKRP interaction: HTRF assay (AID 743207).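 Further: 0% = DMSO with GCK present and -100% = DMSO wells lacking GCK.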 The procedure, abridged: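 HTRF read-out (ex 320 nm; 615/665 nm emission) after 60 min RT equilibration of 5 nM GST-GCK, 5 nM FLAG-GKRP, 2 uM S6P, compound and anti-FLAG/anti-GST detection antibodies; signal normalized between DMSO wells with and without GCK.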
T1 sequence (P35557 whole entry, looked up): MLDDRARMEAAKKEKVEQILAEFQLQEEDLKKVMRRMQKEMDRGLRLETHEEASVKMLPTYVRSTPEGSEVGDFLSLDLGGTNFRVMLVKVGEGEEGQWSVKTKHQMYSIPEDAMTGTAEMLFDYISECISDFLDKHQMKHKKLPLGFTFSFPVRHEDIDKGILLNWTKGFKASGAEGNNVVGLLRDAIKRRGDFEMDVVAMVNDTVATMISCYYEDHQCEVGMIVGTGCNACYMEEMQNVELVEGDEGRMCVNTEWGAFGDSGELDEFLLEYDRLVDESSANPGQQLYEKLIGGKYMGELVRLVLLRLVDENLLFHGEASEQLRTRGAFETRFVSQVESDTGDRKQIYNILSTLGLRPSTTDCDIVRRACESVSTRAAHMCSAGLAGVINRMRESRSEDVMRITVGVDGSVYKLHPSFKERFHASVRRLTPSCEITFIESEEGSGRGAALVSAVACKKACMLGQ
T1 sequence (Q14397 whole entry, looked up): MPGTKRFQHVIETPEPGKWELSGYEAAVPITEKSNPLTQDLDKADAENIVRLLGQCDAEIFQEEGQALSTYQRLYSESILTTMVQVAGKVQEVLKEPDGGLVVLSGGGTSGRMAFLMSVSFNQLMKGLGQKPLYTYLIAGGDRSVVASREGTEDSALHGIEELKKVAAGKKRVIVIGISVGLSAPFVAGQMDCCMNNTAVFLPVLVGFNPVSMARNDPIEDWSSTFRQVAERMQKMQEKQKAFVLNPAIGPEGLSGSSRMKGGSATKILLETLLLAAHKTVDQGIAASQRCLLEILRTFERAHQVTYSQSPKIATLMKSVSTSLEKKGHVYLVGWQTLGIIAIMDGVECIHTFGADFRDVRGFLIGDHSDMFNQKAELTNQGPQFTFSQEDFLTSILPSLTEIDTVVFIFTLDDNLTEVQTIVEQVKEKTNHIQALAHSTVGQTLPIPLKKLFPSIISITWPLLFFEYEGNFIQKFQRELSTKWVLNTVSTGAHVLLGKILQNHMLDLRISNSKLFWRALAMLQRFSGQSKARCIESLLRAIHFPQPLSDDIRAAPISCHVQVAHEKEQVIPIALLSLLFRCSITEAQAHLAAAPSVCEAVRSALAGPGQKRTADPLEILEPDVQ
(qHTS replaces the single test concentration by a dilution series.)

The nature of experiment [2]: qHTS Assay for Identifying Gametocytocidal Compounds (AID 743244). Further: potency means the concentration at half of the fitted maximal effect.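 On max response: on the % scale 0 is the no-effect control and ±100 the full control effect; actives lower the fluorescent signal which means gametocytes are killed.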 To be noted: P. falciparum 3D7 stage III-V gametocytes, alamarBlue, 72 h; max response: stronger effect = lower value. An outline of the steps:
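Compounds are pinned into medium, gametocytes (stage III–V, 3D7, 20,000 cells/well) added, and plates held 72 h at 37 °C in 5% CO2. AlamarBlue follows for 24 h before fluorescence reading.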

Experiment [3] in a line: qHTS assay for cell viability of HEK293 cells (AID 743288). Further: on the % scale 0 is the no-effect control and ±100 the full control effect; nearly all actives have a fitted effect of over 50% in size. As to conditions: ATP luminescence (CellTiter-Glo), 18 h; max response: stronger effect = lower value. An outline of the steps: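 Environmental chemicals tested in qHTS format against parental HEK293 cells; 18 h treatment, 37 C; read-out ATP luminescence (CellTiter-Glo), 30 min RT development.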
A short description of experiment [4]: qHTS assay for cell viability of the p53RE-bla HCT-116 cell line (AID 743292). Further: on the % scale 0 is the no-effect control and ±100 the full control effect; nearly all actives have a fitted effect of over 55% in size. The procedure, abridged: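 ATP-based luminescent viability (CellTiter-Glo, 30 min RT) after 16 h compound treatment at 37 C of p53RE-bla HCT-116 cells, seeded at 4,000 cells/well and rested 5 h before dosing.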
A short description of experiment [5]: qHTS profiling of the MIPE4 collection as inhibitors of Plasmodium falciparum (3D7) proliferation (AID 743344; call rule not given here;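 further: scaled between DMSO vehicle wells and 0.29 µM artemisinin as full inhibition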). As to conditions: P. falciparum 3D7 in erythrocytes, SYBR Green DNA fluorescence, 72 h; at 28.5 µM (top of the series) unless noted. An outline of the steps:
(§1)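 Erythrocytes infected with P. falciparum (0.3% parasitemia, 2.5% hematocrit) incubated with compounds 72 h at 37 C, 5% CO2. Lysis with saponin/Triton buffer containing SYBR Green I, overnight at room temperature in the dark; DNA fluorescence (485/535 nm) normalised to 0.29 uM artemisinin and DMSO.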

Experiment [6] in a line: qHTS profiling of the MIPE4 collection as inhibitors of Plasmodium falciparum (DD2) proliferation (AID 743345; call rule not given here). As to conditions: P. falciparum Dd2 in erythrocytes, SYBR Green DNA, 72 h; at 28.5 µM (top of the series) unless noted. The procedure, abridged: as §1
Experiment [7] can be described thus: qHTS profiling of the MIPE4 collection as inhibitors of Plasmodium falciparum (DD2) proliferation (Rep 2) (AID 743346; call rule not given here). To be noted: P. falciparum Dd2 in erythrocytes, SYBR Green DNA, 72 h; at 28.5 µM (top of the series) unless noted. The procedure, abridged: as §1
Experiment [8] in a line: qHTS profiling of the MIPE4 collection as inhibitors of Plasmodium falciparum (HB3) proliferation (AID 743347; call rule not given here;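 further: plate controls were DMSO vehicle wells for no effect and artemisinin wells for full effect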). As to conditions: P. falciparum HB3 in erythrocytes, SYBR Green DNA, 72 h; at 28.5 µM (top of the series) unless noted. The procedure, abridged: as §1
Experiment [9] can be described thus: High-throughput drug toxicity screening in the BPDCN cell line Gen2.2 (AID 1224824; call rule not given here;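 further: cells exposed to compounds for 48 h before reading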). As to conditions: Gen2.2 BPDCN cells; at 45.8 µM (top of the series) unless noted. The procedure, abridged: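 CellTiter-Glo luminescence after 48 h compound exposure of Gen2.2 cells; percent activity set with DMSO as 100% and bortezomib (9.2 uM final) as 0%. Cells seeded at 500 per well, RPMI + 10% FBS, 37 °C.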

Experiment [10] is described as follows: High-throughput drug toxicity screening in the BPDCN cell line Cal-1 (AID 1224825; call rule not given here). To be noted: Cal-1 BPDCN cell viability, qHTS; at 45.8 µM (top of the series) unless noted. The procedure, abridged:
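Exponentially growing Cal-1 cells, 500 per well in phenol red-free RPMI with 10% FBS, were exposed to compounds for 48 h at 37 °C, 5% CO2. Viability was read by CellTiter-Glo luminescence and normalised to DMSO (100%) and 9.2 uM bortezomib (0%).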

Experiment [11] can be described thus: qHTS assay for measurement of the activity of small molecule inhibitors on Zika virus induced Caspase-3 activity in human iPSC derived neural progenitor cells (hNPCs) (AID 1224857). Further: % of control where 0% means no effect; nearly all actives have a fitted effect of over 65% in size. An outline of the steps: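 Pretreat hNPCs with compound 1 h; infect ZIKV 2 FFU/cell; 6 h 37 C, 5% CO2; Caspase-Glo 3/7, 30 min RT; luminescence; normalize to no-virus and virus-only wells.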

A short description of experiment [12]: qHTS assay for measurement of the activity of small molecule inhibitors on Zika virus induced Caspase-3 activity in human astrocytoma cells (AID 1224859).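 Further: plate controls were ZIKV-infected untreated cells for no effect and uninfected cells for full effect.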 An outline of the steps:
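Human SNB-19 astrocytoma cells in RPMI 1640 with 10% FBS receive compound one hour ahead of Zika virus at 2 FFU/cell. After 6 h infection, caspase-3/7 activity is detected by Caspase-Glo luminescence.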

Experiment [13] in a line: qHTS Screen of the MIPE 4.0 Collection Against Ewings Sarcoma (RDES) (AID 1259252). Further: nearly all actives have a fitted effect of over 35% in size. Further: potency means the concentration at half of the fitted maximal effect. The procedure, abridged:
(§2)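 Compound titrations go onto adherent log-phase cells 4 h after seeding, incubate 48 h at 37C, then CellTiter-Glo luminescence reports viability relative to DMSO and cell-free controls.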

Experiment [14] can be described thus: qHTS Screen of the MIPE 4.0 Collection Against Ewings Sarcoma (TC71) (AID 1259253). Further: nearly all actives have a fitted effect of over 40% in size. Further: potency means the concentration at half of the fitted maximal effect. The procedure, abridged:
as §2

Experiment [15] is described as follows: qHTS Screen of the MIPE 4.0 Collection Against Ewings Sarcoma (EW8) (AID 1259255). Further: nearly all actives have a fitted effect of over 35% in size. Further: potency means the concentration at half of the fitted maximal effect.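 On viability: 100% = DMSO-treated cells and 0% = medium-only wells without cells.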 An outline of the steps:
as §2

Experiment [16] can be described thus: qHTS Screen of the MIPE 4.0 Collection Against Ewings Sarcoma (TC32) (AID 1259256). Further: nearly all actives have a fitted effect of over 45% in size. Further: potency means the concentration at half of the fitted maximal effect. The procedure, abridged:
as §2

The target in experiment [17] is T1, Hexokinase-4 (Homo sapiens) + Glucokinase regulatory protein (Homo sapiens). The experiment in a line: qHTS assay for inhibitors of recombinant human GCK-GKRP interaction: ADP-Glo assay (AID 743206).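 Further: plate controls were DMSO plus enzyme for no effect and no enzyme for full effect.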 An outline of the steps:
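GST-GCK and FLAG-GKRP (15 nM each in the dispensed mix, with 2 uM S6P) react with 0.4 mM ATP and 5 mM glucose (final) in Hepes pH 7.6 for 60 min at room temperature. ADP is measured by ADP-Glo luminescence.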

Structures are written as SMILES. “And” between values parts separate entries of the source, which are not always exact repeats. Equal values may be shown once. Inconclusive results are not listed. Some compounds were tested as several samples or in several runs, with calls that do not always agree. The source made the active and inactive calls. Unless noted, the call rests on the fitted dose curve; in most records, active means well fitted curve in the direction sought with a large enough effect; inconclusive means small, poorly fitted or top-dose-only effect, or another doubt; inactive means no such curve, though single readings can be large; an effect the other way counts as inactive or inconclusive.

In the case of `N[C@@H](Cc1c[nH]c2ccc(O)cc12)C(=O)O`, the Potency result in experiment [1], in experiment [4], in experiment [11], in [12], in [13] and in [14] was “inactive” each time. Besides, the Potency result in experiment [15] was “inactive”. Moreover, the max response is -0.101% (inactive) and -5.53% (inactive) in experiment [2]; 3.87% (inactive) in experiment [3]. For the same compound, the parasite growth, % of DMSO control in experiment [5] stood at 101%. Also, in [6], the parasite growth remaining, % of DMSO control (lower = more inhibition) was determined as 101%. The parasite growth, % of control (lower = inhibition) in experiment [7] was determined as 132%. In experiment [8], this compound registered a growth, % of control of 99.6%. In addition, the cell viability, % of control (lower = more cytotoxic) in experiment [9] was 126%. In experiment [10], the viability (% of control) is 35.8%.
In the case of `CCOC(=O)C(C)(C)Oc1ccc(Cl)cc1`, the Potency entry in experiment [1], in experiment [4], in experiment [11], in experiment [12], in [13] and in experiment [14] was “inactive” throughout. The Potency result in [16] is “inactive”. Besides, the max response in [2] was 9.62% (inactive) and 0.495% (inactive); in experiment [3], -5.02% (inactive). The compound also gave a parasite growth, % of DMSO control in [5] of 92.7%. In experiment [6], the parasite growth remaining, % of DMSO control (lower = more inhibition) was found to be 103%. Besides, in experiment [7], the parasite growth, % of control (lower = inhibition) is 78%. In experiment [8], this compound came in with a growth, % of control of 104%. The cell viability, % of control (lower = more cytotoxic) in experiment [9] is 163%. Further, the viability (% of control) in experiment [10] is 22.1%.
For the compound `COc1cc2nc(N3CCN(C(=O)C4COc5ccccc5O4)CC3)nc(N)c2cc1OC` (centres undefined), the Potency result in [17], in experiment [1], in [11], in experiment [12] and in [13] was “inactive” each time. Moreover, the max response in experiment [2] is 2.28% (inactive). This compound also returned a parasite growth, % of DMSO control in experiment [5] of 5.44%. The parasite growth remaining, % of DMSO control (lower = more inhibition) in experiment [6] turned out to be 9.25%. Besides, the parasite growth, % of control (lower = inhibition) in [7] stood at 11.1%. This compound registered a growth, % of control in experiment [8] of 2.34%. Besides, the cell viability, % of control (lower = more cytotoxic) in [9] was found to be 14.1%. The viability (% of control) in [10] turned out to be 8.05%. For the same compound, the Potency in experiment [14] was 16.6 µM (active).
In the case of `Clc1ccc2c(c1)C(N1CCNCC1)=Nc1ccccc1O2`, the Potency result in experiment [17], in [1], in experiment [11] and in experiment [12] was “inactive” in each case. Further, the Potency is 0.794 µM (active) in experiment [2]; 10.5 µM (active) in experiment [13]; 16.6 µM (active) in experiment [14]; 16.6 µM (active) in experiment [15]; 18.7 µM (active) in [16]. Besides, in experiment [2], the max response was -3.09% (inactive). Also, in experiment [5], the parasite growth, % of DMSO control was found to be 50.7%. Besides, the parasite growth remaining, % of DMSO control (lower = more inhibition) in [6] turned out to be 28.9%. Moreover, the parasite growth, % of control (lower = inhibition) in experiment [7] was 27.9%. Moreover, the growth, % of control in [8] was found to be 67.9%. Besides, the cell viability, % of control (lower = more cytotoxic) in experiment [9] was found to be 72.6%. Besides, the viability (% of control) in experiment [10] stood at 102%.
Consider `CN1CCC(=C2c3ccccc3CC(=O)c3sccc32)CC1`, for which the Potency entry in experiment [1], in [11] and in [12] was “inactive” throughout. The compound further yielded a parasite growth, % of DMSO control in experiment [5] of 13.6%. Moreover, the parasite growth remaining, % of DMSO control (lower = more inhibition) in [6] is 55.5%. For the same compound, the parasite growth, % of control (lower = inhibition) in experiment [7] was found to be 40.5%. The same compound registered a growth, % of control in experiment [8] of 12.6%. Besides, the cell viability, % of control (lower = more cytotoxic) in experiment [9] turned out to be 14.3%. Further, in experiment [10], the viability (% of control) was found to be 23.6%. In addition, the Potency was 11.8 µM (active) in experiment [13], 13.2 µM (active) in experiment [14] and 16.6 µM (active) in experiment [16].
In the case of `O=C(c1ccc(F)cc1)C1CCN(CCn2c(=O)[nH]c3ccccc3c2=O)CC1`, the Potency entry in [1], in [11], in experiment [12], in experiment [13] and in [16] was “inactive” throughout. The max response in experiment [2] is 7.32% (inactive) and -5.52% (inactive). The compound further displayed a parasite growth, % of DMSO control in experiment [5] of 109%. For the same compound, the parasite growth remaining, % of DMSO control (lower = more inhibition) in [6] came out at 19.2%. Besides, the parasite growth, % of control (lower = inhibition) in experiment [7] is 104%. The growth, % of control in experiment [8] is 61.3%. For the same compound, in experiment [9], the cell viability, % of control (lower = more cytotoxic) was found to be 216%. The viability (% of control) in experiment [10] stood at 112%.
Take `O=c1[nH]cc(F)c(=O)[nH]1`: the Potency entry in experiment [1], in experiment [4], in experiment [11] and in [12] was “inactive” each time. In addition, the max response in experiment [2] is 14.8% (inactive) and 3.27% (inactive); in experiment [3], -0.211% (inactive). Further, the parasite growth remaining, % of DMSO control (lower = more inhibition) in experiment [6] is 18.8%. In addition, in experiment [9], the cell viability, % of control (lower = more cytotoxic) worked out at 118%. In addition, the viability (% of control) in experiment [10] amounted to 29.1%. Further, the Potency was 5.26 µM (active) in experiment [13] and 9.35 µM (active) in experiment [16].

(Values after PubChem BioAssay (NCATS).)
